# Compounds with a hit are over-represented: about 1.2% of the library has one in this group of screens.
# BRCT inh green: blocks human BRCA1 BRCT binding to phosphopeptide, green readout; 75,000 tested, 0.05% active; Potency, µM (doses to about 76.9 µM), most hits filed as inhibitors; BRCA1 BRCT-phosphopeptide binding, green fluorescence polarization; AID 875
# Target sequence (P38398 whole entry, looked up): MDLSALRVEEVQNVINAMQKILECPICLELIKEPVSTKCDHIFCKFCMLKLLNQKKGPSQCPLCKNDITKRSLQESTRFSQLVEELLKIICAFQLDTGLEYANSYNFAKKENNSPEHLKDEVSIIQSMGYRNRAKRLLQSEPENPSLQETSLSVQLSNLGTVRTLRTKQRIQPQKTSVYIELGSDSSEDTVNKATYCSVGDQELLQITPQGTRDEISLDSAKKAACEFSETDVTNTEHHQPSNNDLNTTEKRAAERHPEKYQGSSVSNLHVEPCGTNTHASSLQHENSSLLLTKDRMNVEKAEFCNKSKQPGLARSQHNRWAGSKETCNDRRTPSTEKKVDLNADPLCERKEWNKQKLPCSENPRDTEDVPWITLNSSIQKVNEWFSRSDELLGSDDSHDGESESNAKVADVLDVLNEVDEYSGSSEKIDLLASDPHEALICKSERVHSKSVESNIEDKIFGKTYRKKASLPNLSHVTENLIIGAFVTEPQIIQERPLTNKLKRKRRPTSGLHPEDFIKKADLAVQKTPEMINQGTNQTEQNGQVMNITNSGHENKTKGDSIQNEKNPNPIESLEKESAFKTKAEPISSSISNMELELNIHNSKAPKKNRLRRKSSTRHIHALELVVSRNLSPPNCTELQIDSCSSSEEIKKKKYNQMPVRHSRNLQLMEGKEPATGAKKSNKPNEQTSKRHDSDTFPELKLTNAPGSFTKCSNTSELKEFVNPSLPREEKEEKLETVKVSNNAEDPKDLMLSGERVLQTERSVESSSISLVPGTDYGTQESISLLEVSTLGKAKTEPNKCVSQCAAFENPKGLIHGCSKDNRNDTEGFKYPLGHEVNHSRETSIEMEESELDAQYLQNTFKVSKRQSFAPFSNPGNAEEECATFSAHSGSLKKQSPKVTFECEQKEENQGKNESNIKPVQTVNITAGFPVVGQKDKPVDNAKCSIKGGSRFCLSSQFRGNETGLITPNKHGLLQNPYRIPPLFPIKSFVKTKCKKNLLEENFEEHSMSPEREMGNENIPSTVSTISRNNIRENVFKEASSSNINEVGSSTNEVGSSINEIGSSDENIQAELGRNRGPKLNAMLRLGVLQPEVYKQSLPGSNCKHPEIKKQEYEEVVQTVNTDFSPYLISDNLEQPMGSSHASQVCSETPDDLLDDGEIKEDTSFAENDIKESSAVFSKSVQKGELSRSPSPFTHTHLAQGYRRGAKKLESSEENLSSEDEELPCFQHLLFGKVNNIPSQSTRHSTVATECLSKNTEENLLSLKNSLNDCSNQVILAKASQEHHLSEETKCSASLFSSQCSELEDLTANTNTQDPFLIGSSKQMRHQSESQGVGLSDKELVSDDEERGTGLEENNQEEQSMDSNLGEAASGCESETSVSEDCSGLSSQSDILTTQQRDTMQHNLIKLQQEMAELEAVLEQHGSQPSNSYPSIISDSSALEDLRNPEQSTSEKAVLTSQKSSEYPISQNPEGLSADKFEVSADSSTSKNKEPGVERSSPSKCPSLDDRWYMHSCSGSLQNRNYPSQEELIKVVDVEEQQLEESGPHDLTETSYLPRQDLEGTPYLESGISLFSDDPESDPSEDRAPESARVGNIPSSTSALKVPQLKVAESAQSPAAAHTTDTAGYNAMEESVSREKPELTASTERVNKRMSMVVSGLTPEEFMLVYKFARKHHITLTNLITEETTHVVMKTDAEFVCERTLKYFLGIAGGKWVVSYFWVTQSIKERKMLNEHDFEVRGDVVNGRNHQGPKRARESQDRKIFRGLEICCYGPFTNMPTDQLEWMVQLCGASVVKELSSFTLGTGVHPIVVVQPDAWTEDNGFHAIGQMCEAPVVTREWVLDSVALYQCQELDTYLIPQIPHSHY
#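 Fluorescence polarization: His-tagged BRCT (~35 kDa BRCA1 C-terminus, 250 nM) bound to 100 nM fluorescein-labeled phosphorylated 10-aa BACH1 peptide, pH 7.3 phosphate buffer with DTT and Tween 20. Compounds incubated 12 min at room temperature; inhibition read as lowered polarization.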
# Pol III holo inh: DNA polymerase III holoenzyme inhibition. Potency, µM (series often up to 57.1 µM). 71,000 tested, 0.25% active. reconstituted DNA polymerase III holoenzyme replication, biochemical
#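 Reconstituted *E. coli* holoenzyme (0.35 nM Pol III, 1 nM beta, 154 nM SSB, 2 nM primase) was preincubated with compound for 15 min at RT. Synthesis on 1.4 nM ssM13Gori ran 35 min, then was stopped with PicoGreen/EDTA and read as dsDNA fluorescence.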
# TsaE inh: YjeE (TsaE) inhibition, E. coli; P0AF67; Potency, µM; purified YjeE enzyme, qHTS inhibition assay; 71,000 tested, 0.05% active; AID 605
#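 Purified YjeE (10 uM) with BODIPY Texas Red-labeled ADP probe (2 uM); compounds pin-transferred, 15 min at room temperature. Binding inhibition read as decreased fluorescence polarization; ADP titration as control.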
# ERK AVP inh: vasopressin-driven ERK pathway inhibition; HEK293-V1b, vasopressin-stimulated pERK AlphaScreen; Potency, µM (doses to about 57.5 µM), hits mostly inhibitors; 72,000 tested, 0.99% active; AID 995; further: nearly all actives have a fitted effect of over 55% in size
#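 Phosphorylated ERK1/2 detected via AlphaScreen bead proximity in lysates of V1b-expressing HEK293 cells given 25 nM vasopressin for 5 min after 30 min compound exposure (37 °C). AC50 from Hill equation; basal DMSO 0%, vasopressin 100%.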
# BRCT PPI red: inhibitors of human BRCA1 BRCT-phosphoprotein interaction (red fluorophore) | Potency, µM (highest dose often 76.9 µM), actives largely listed as inhibitors | AID 892 | P38398 | 75,000 tested, 0.03% active | BRCT-phosphopeptide binding, red fluorescence polarization
#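 Rhodamine-labelled pBACH1 10-mer (100 nM) bound to BRCT domain (100 nM) at pH 7.3; compounds incubated 12 min room temperature, polarization read. Free peptide defines full inhibition; unlabelled decapeptide titrated as control.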
# A number is an active result; . = inactive; ? = inconclusive; / = not tested or not shown; [ ] = another dose, or the depositor's remark. The call rests on the fitted dose curve; in most records, active means well fitted curve in the direction sought with a large enough effect; inconclusive means small, poorly fitted or top-dose-only effect, or another doubt; inactive means no such curve, though single readings can be large; an effect the other way counts as inactive or inconclusive.
SMILES,BRCT inh green,Pol III holo inh,TsaE inh,ERK AVP inh,BRCT PPI red
O=c1/c(=C\c2ccc3c(c2)OCO3)sc2n1CCCN=2,.,.,.,10µM,.
Cc1c(/N=C/c2ccco2)n(Cc2ccccc2)c2ccccc12,.,.[11.4 µM],.,12.6µM,.
OCCN(CCO)c1nc(N2CCCCC2)c2nc(N(CCO)CCO)nc(N3CCCCC3)c2n1,39.8µM,.,.,.,.
COc1ccc2c3c(cccc13)NN=C2C,.,31.6µM,.,.,.
COc1ccccc1NC(=O)N1CCc2[nH]c3ccc(Cl)cc3c2C1,.,.,.,25.1µM,.
Clc1ccccc1-c1nccc(NCc2cccs2)n1,.,.,.,16µM,.
CC(C)[C@@H](OCc1ccccc1)[C@H](C)CO/N=C1/[C@H]2OC2[C@@H](O)[C@H]2[C@H]1CCn1c(=O)n(-c3ccccc3)c(=O)n12 (stereo partly specified),.[15.4 µM],/,/,.[11.5 µM],.[15.4 µM]
Cc1ccc(S(=O)(=O)NC(=O)Nc2ncn[nH]2)cc1,.[15.4 µM],.[11.4 µM],.,.[11.5 µM],.[15.4 µM]
COc1cc2nncc(SCc3ccc(Cl)c(Cl)c3)c2cc1OC,.[15.4 µM],.[11.4 µM],.,.[11.5 µM],.[15.4 µM]
c1cncc(-c2nccc(NCc3cccs3)n2)c1,.,.,.,32µM,.
Cc1ccccc1-n1nnnc1SCc1csc(-c2ccccc2)n1,.,.,.,.,.
Cc1cccc(Cn2c(=O)n(Cc3ccco3)c(=O)c3ccccc32)c1,.,.,.,.,.
Cc1nc2ccccc2c2oc(C(=O)NCC3COc4ccccc4O3)cc12 (stereo unspecified),.,.,.,10µM,.
Cc1nc2cnc(N3CCNCC3)nc2n(-c2ccccc2)c1=O,.,.,.,.,.
COc1ccc(-c2csc(N3CCN(C(=O)c4ccco4)CC3)n2)cc1,.,.,.,10µM,.
Cn1c(-c2ccc(F)cc2)cnc1SCC(=O)Nc1ccccc1N1CCOCC1,.,.,.,32µM,.
O=C(NCc1ccccc1)c1c(F)c(F)c(F)c(F)c1F,.,.,.,.,.
Cc1ccccc1-c1nccc(NCc2cccs2)n1,.,.,.,.,.
Cn1c(=O)c(C(=O)c2ccccc2)nc2ccccc21,.,.,.,.,.
Cn1c(C(=O)NCCCN2CCCCCC2)cc2c(=O)n(C)c3ccccc3c21,.,7.94µM,.,.,.
CCOc1ccc(CNc2ccc(N3CCCC3)cc2)cc1,.,.,.,?,.
CCn1c(SCC(=O)N2CCCC2)nnc1-c1ccc(S(=O)(=O)N2CCCCCC2)cc1,.,.,.,.,.
NS(=O)(=O)c1ccc(N=Nc2cc3ccccc3c(C(=O)O)c2O)cc1,.[15.4 µM],.[11.4 µM],.,.[11.5 µM],.[15.4 µM]
Cn1nccc1C(=O)OCC(=O)Nc1nc(-c2ccccc2)cs1,.,.,.,20µM,.
O=C(O)c1ccccc1N[C@H](c1ccccc1)c1ccc2cccnc2c1O,.[15.4 µM],.[11.4 µM],.,.[11.5 µM],.[15.4 µM]
SMILES,BRCT inh green,Pol III holo inh,TsaE inh,ERK AVP inh,BRCT PPI red
CC(CCC(=O)O)C1CCC2C3CC[C@H]4CC(O)CC[C@@]4(C)C3C=C[C@]12C (stereo partly specified),.[3.08 µM],/,/,.,.
Cc1nc2ccccc2c2oc(C(=O)Nc3ccc4c(c3)OCCO4)cc12,.,.,.,.,.
O=C(O)CCSc1nc2ccc(Br)cc2[nH]1,.,.,.,.,.
CC(C)CCC[C@@H](C)[C@@H]1CC[C@@H]2[C@H]3CC[C@H]4C[C@@H](N)CC[C@@]4(C)[C@@H]3CC[C@]21C,.[15.4 µM],.[11.4 µM],.,.[11.5 µM],.[15.4 µM]
COCCN(CCOC)S(=O)(=O)c1ccc(C(=O)Nc2nc(-c3ccncc3)cs2)cc1,.,.,.,25µM,.
Cn1c(NC(=O)c2ccccc2Br)cc(=O)n(C)c1=O,2.51µM,.,.,/,?
O=C(O)c1cc(-c2ccco2)nc2ccc(Br)cc12,.,25µM,.,.,.
CCOC(=O)c1c(NC(=O)CSc2nc3cccnc3n2C)sc(C(C)=O)c1C,.,.,.,.,.
Cc1cccc(-c2noc(CCC(=O)Nc3ccccc3)n2)c1,.,.,.,?,.
C/C(CCN1CCCCc2nc(C)c(C)cc21)=N\OC[C@@H](O)[C@@H]1O[C@@H]2OC(C)(C)O[C@@H]2[C@H]1O,.[15.4 µM],/,/,.[11.5 µM],.[15.4 µM]
CCn1c(SCC(=O)N2CCCC2)nc2c1c(=O)n(C)c(=O)n2C,.,.,.,20µM,.
C(CCc1nnc2c(n1)CCCC2)Cc1nnc2c(n1)CCCC2,.[15.4 µM],.[11.4 µM],.,.[11.5 µM],.[15.4 µM]
COC(=O)Cn1c(C(=O)N(C)C)cc2c1C[C@H]1CN(C(=O)c3ccccc3)[C@@](Cc3ccc(OC)cc3)(C(=O)OC)[C@@H]21,.,.,.,.,.
Cc1ccccc1-c1nc(CS(=O)(=O)CC(=O)Nc2cc(F)ccc2F)c(C)o1,.,.,.,12.6µM,.
CCOC(=O)c1ccc(NC(=O)CCc2nc(-c3cccc(C)c3)no2)cc1,.,.,.,25µM,.
COc1ccc(-c2nc(C#N)c(NCCCN(C)C)o2)cc1OC,.,.,.,.,.
c1ccc(CN2CCN(CCCNc3ccc4nnc(-c5ccccc5)n4n3)CC2)cc1,.,.,.,39.8µM,.
COc1ccc(-c2nc(C#N)c(NC(C)c3ccccc3)o2)cc1OC (stereo unspecified),.,.,.,15.8µM,.
N#C/C(=C/c1ccc(N2CCCCCC2)o1)c1ccc(F)cc1,.,.,.,25.1µM,.
O=C(c1cc2c(s1)-c1ccccc1OC2)N1CCN(c2ccccn2)CC1,.,.,.,25.1µM,.
c1nc(N2CCC3(CC2)OCCO3)c2c3c(sc2n1)CCCC3,.,.,.,31.6µM,.
Cn1cc(C(=O)c2ccc(Cl)cc2)cc1-c1nc2ccccc2n1C,.,.,.,31.6µM,.
Cc1ccc(C(=O)CSc2nnc(CNc3nc(-c4ccccc4)cs3)n2C)cc1,.,.,.,12.6µM,.
O=C1CCC(=O)N1c1ccc(CSc2nnnn2C2CCCCC2)cc1,.,.,.,16µM,.
CCOC(=O)N1CCC(NC(=O)c2cc3c(C)nc4ccccc4c3o2)CC1,.,.,.,25.1µM,.
SMILES,BRCT inh green,Pol III holo inh,TsaE inh,ERK AVP inh,BRCT PPI red
Cc1nc(CC(=O)Nc2nc(-c3ccccc3)cs2)cs1,.,.,.,.,.
OC(COc1ccc2cc(Br)ccc2c1)CN1CCN(c2ccccn2)CC1 (stereo unspecified),.,.,.,25µM,.
CC(c1ccccc1)N1CC(C(=O)N2CCN(c3ccccc3)CC2)CC1=O (stereo unspecified),.,.,.,25.1µM,.
CCn1c(SCc2ccc(C#N)cc2)nnc1-c1ccc(S(=O)(=O)N2CCCCC2)cc1,.,.,.,25.1µM,.
O=C(c1ccccc1C(=O)N1CCN(c2ccc(F)cc2)CC1)N1CCN(c2ccc(F)cc2)CC1,.,.,.,40µM,.
C#C[C@@]1(O)CC[C@H]2[C@H]3CCC4=Cc5oncc5C[C@]4(C)[C@@H]3CC[C@@]21C,/,.,.,/,/

# Screening data deposited in PubChem BioAssay by National Center for Advancing Translational Sciences (NCATS).
